# The list is not random: actives were taken first. Their share in the collection is about 3.4%.
# MITF inh = MITF inhibitors, primary screen, biochemical, AlphaScreen, human; AlphaScreen MITF homodimerization, bead proximity signal; AID 1259374, 2018; inhibition, % at 2.6 µM; hit rate 0.91% among 650,000; Microphthalmia-associated transcription factor (Homo sapiens), O75030; in the data active = inhibition above about 50%;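 also: 0% = vehicle wells with protein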
# Target sequence (O75030 whole entry, looked up): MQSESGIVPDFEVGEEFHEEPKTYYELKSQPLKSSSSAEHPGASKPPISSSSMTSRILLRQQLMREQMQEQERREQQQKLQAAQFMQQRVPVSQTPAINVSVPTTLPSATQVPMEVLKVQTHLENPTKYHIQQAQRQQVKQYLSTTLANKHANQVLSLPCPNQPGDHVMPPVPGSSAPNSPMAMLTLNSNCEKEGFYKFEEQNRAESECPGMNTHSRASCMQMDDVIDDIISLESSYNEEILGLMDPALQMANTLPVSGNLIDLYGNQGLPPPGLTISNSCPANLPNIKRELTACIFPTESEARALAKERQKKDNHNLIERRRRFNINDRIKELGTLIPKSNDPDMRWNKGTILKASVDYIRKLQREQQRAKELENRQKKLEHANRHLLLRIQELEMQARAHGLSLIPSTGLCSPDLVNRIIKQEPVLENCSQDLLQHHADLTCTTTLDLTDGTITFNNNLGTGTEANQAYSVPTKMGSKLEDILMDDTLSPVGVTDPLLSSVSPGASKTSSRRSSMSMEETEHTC
# GPR151 activ = activators of human GPR151, primary screen, cell-based, PathHunter beta-arrestin, luminescence; G-protein coupled receptor 151 (Homo sapiens), Q8TDV0; PathHunter beta-arrestin GPR151 cells; activation, % at 11.2 µM; hit rate 1% among 650,000; AID 1508602, 2020; in the data active = activation above about 4.9%;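 also: 0% = median of compound wells and 100% = cells with positive control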
# TEAD-YAP block = TEAD-YAP interaction inhibition, primary screen, TEAD-YAP interaction inhibitor project, luminescence, HEK-TIYL cells; TEAD-Gal4/YAP UAS-luciferase luminescence; inhibition, % at 9.12 µM; hit rate 1.4% among 640,000; AID 1259422, 2018; in the data active = inhibition above about 32%;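 also: 0% = median of test compound wells and 100% = reference inhibitor wells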
# FBW7 act = FBW7 E3 ligase activators, primary screen, biochemical, AlphaScreen, human. F-box/WD repeat-containing protein 7 (Homo sapiens), Q969H0. hit rate 0.13% among 650,000. AlphaScreen FBW7–phospho-cyclin E peptide binding, activator screen. AID 1259310, 2017. normalized activity (activation), % at 26.1 µM; in the data active = normalized activity above about 1.9%;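 also: purified mutant Fbw7 with reduced substrate affinity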
# Numbers without * were called inactive.
SMILES,MITF inh,GPR151 activ,TEAD-YAP block,FBW7 act
N#CCCN(C(=O)CSc1nnc(N)s1)c1ccccc1,-1,0,-7,0
Nc1nc(NCc2cccc(C(F)(F)F)c2)cc(Nc2cnccn2)n1,4,-1,56*,1
Cc1cc2c(cc1C)CN(c1cccc(C(=O)O)c1)C2,9,-1,34*,0
O=C1NC(=S)N/C1=C/c1ccc(O)c(O)c1,87*,1,17,0
O=C(O)CCN1C(=O)/C(=C/c2ccc([N+](=O)[O-])o2)SC1=S,56*,-1,21,0
COc1cccc(Cn2c(NCCO)nc3c2c(=O)n(C)c(=O)n3C)c1,10,0,39*,0
COc1ccccc1NC(=O)Cn1c(C)cc(=O)c2ccccc21,-2,-1,64*,0
CC(C)(C)Nc1nc(NCc2ccccc2)nc(N/N=C/c2ccccc2F)n1,6,-2,26,-1
COc1ccc(CN2CCc3nnc(CCNC(=O)C4CCC4)n3CC2)c(OC)c1,7,1,8,0
O=C(/C=C/c1ccc2c(c1)OCO2)NCC1(c2cccs2)CCOCC1,9,0,8,0
c1cn(-c2ccc(Nc3nc(NCCN4CCOCC4)c4ncn(-c5ccsc5)c4n3)cc2)cn1,-5,1,46*,0
Cc1cccc(OCC(=O)Nc2ccc(S(=O)(=O)N3CCC(C)CC3)cc2)c1,9,2,-2,0
O=C(CSc1nc(Nc2ccc(F)cc2)c2ccccc2n1)c1ccc(Cl)c(Cl)c1,3,0,-12,0
CCOC(=O)/C=C(\C)N1N=C(/C=C/c2ccccc2)CC1c1ccccc1 (stereo not given),9,-1,-20,0
O=C(NCCCn1ccnc1)NC(C(F)(F)F)C(F)(F)F,0,1,5,0
Cc1ccc(C2CC(c3ccc(Br)cc3)=NN2C(=O)CSc2nnc(CNC(=O)c3ccco3)n2-c2cccc(C)c2)cc1 (stereo not given),0,2,-7,0
COc1cccc(-c2noc(/C=C/c3ccc(OC)c(OC)c3)n2)c1,14,1,-23,0
CSc1nnc(NC(=O)c2ccccc2Cl)s1,22,-11,39*,0
C=CCOc1cccc(C(Nc2cc(C)ccn2)c2ccc3ccc(C)nc3c2O)c1 (stereo not given),-60,-1,17,0
O=C(Cn1nnc(-c2ccc(S(=O)(=O)N3CCCC3)cc2)n1)NCc1ccco1,3,1,42*,0
O=C(Nc1ccc(Br)cc1)c1ccc([N+](=O)[O-])o1,10,1,9,0
COc1cccc(/C=C2\SC(=Nc3ccc(O)cc3)NC2=O)c1OC,4,3,46*,0
Oc1ccc(C2=Nn3c(nnc3-c3ccccc3Cl)SC2)cc1O,5,-1,63*,0
COc1ccc(CCNc2cc(N3CCN(S(C)(=O)=O)CC3)ccc2[N+](=O)[O-])cc1OC,18,2,60*,0
COC(=O)c1c(NC(=O)/C=C\C(=O)O)sc(Cc2ccccc2)c1C,-5,0,32*,0
SMILES,MITF inh,GPR151 activ,TEAD-YAP block,FBW7 act
O=C(Nc1ccc(F)cc1)C1CCCC1,4,0,-3,0
CCC(C)NC(=O)CNC(=O)Cn1cnc2sc(C)cc2c1=O (stereo not given),18,0,6,0
CCOC(=O)C1CCN(C(=O)Cn2c(C)cc3ccccc3c2=O)CC1,10,0,-5,0
CC(C(=O)Nc1cccc(C(F)(F)F)c1)N1C(=O)NC2(CCCCC2)C1=O (stereo not given),-10,-1,4,0
Oc1c(C(c2ccc(C(F)(F)F)cc2)N2CCCCC2)ccc2cccnc12 (stereo not given),9,-1,83*,0
Fc1ccc(Cn2cc(/C=N/n3cnnc3)c3ccccc32)cc1,18,-2,-2,1
COc1ccc(N2CC(C(=O)Nc3ccc(Cl)c(Cl)c3)CC2=O)cc1 (stereo not given),-6,1,-4,0
Cc1cc(N/N=C/c2ccc(O)c(C)c2O)nc(-c2ccccc2O)n1,-2,0,42*,0
CCOc1ccc(NC(=O)CSc2nc3n[nH]c(C)c3c(=N)n2-c2cccc(OC)c2)cc1,-1,1,33*,0
Nc1cccc(-c2nc(NCCCN3CCCC3=O)c3ncn(-c4ccccc4)c3n2)c1,5,0,59*,0
COc1ccc(Cl)cc1NS(=O)(=O)c1ccc(OC)c(OC)c1,13,1,-3,0
COc1cc(Nc2nc(Nc3ccccc3)nc3c2ncn3Cc2ccc(C(F)(F)F)cc2)cc(OC)c1OC,3,-1,3,0
O=S(=O)(NCCc1ccccc1)c1cccc(S(=O)(=O)N2CCCC2)c1,23,0,3,0
CCOc1ccc(NC(=O)C(=O)NCCCO)cc1,19,0,-11,1
CSc1nc2ccc(NC(=O)c3ccccc3S(C)(=O)=O)cc2s1,0,3,-31,0
O=C(Cn1cnc2ccccc21)Nc1ccc(SC(F)F)cc1,7,1,34*,0
c1ccc(-n2cnc3c(NC4CC4)nc(Nc4ccncc4)nc32)cc1,10,2,38*,0
CN1CCN(c2ccc(-c3nc(NCCO)c4ncn(-c5ccsc5)c4n3)cc2)CC1,12,-1,87*,0
O=C(c1cn(-c2ccc(Cl)cc2)c(=O)c2ccccc12)N1CCC(Cc2ccccc2)CC1,-1,0,4,0
O=C(NCc1ccccc1)C(=Cc1cccc(O)c1)C(=O)NCc1ccccc1,5,0,35*,0
c1ccc(Nc2nc(NCc3nc4ccccc4[nH]3)c3ncn(-c4ccccc4)c3n2)cc1,15,1,34*,0
CCOC(=O)c1c(C)[nH]c(C(=O)CSc2nccn2C)c1C,-6,-7,87*,0
Cc1cccc(NC(c2cccc(C)n2)c2ccc3ccc(C)nc3c2O)n1 (stereo not given),15,0,-17,0
COc1ccccc1/C=C/c1nc2ccccc2c(=O)o1,7,-7,-54,0
O=C1NC(=S)S/C1=C/c1cc(Br)c(Br)o1,51*,-1,-2,-1
SMILES,MITF inh,GPR151 activ,TEAD-YAP block,FBW7 act
O=C(COC(=O)c1ccc2c(c1[N+](=O)[O-])C(=O)c1ccccc1C2=O)NC1CC1,18,-5,11,0
COc1ccc(C(=O)Nc2nnc(S(=O)(=O)N3c4ccc(C)cc4CC3C)s2)cc1 (stereo not given),-3,0,-8,0
COc1ccc(-c2nc3ccccc3s2)c(OC)c1,0,-1,-50,0
COc1ccccc1N(/C=C1\Sc2ccccc2C1=O)C(C)=O,3,2,79*,0
CN(C)c1ncn(-c2ccc(Nc3nccc(-c4cncc(N5CCOCC5)c4)n3)cc2)n1,-5,0,63*,0
OCCC1CCCCN1c1ccnc2c(-c3ccc(O)cc3)cnn12 (stereo not given),-4,-1,93*,0
Cc1ccc(NS(=O)(=O)c2ccc(-n3cccn3)cc2)cc1C,2,3,2,0
O=C(Nc1nc2ccc(NC(=O)C34CC5CC(CC(C5)C3)C4)cc2s1)C1CCCCC1,21,-2,53*,0

# High-throughput results: PubChem BioAssay, The Scripps Research Institute Molecular Screening Center
